HT1080-NT tox: kills 2HG-producing HT-1080-NT fibrosarcoma cells; AID 686970; Potency, µM (top dose mostly 46.1 µM), hits mostly cytotoxic; HT-1080-NT fibrosarcoma viability, CellTiter-Glo ATP luminescence, 48 h; 360,000 compounds, 1.6% hits;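 further: NT is the 2HG producing partner of a matched IDH1 knockdown line; nearly all actives have a fitted effect of over 55% in size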
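Viability of the 2HG-overproducing fibrosarcoma line after 48 hours of compound exposure at 37 degrees C was determined by luminescence with CellTiter-Glo, and concentration-effect curves were then fitted and categorized.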
MCF10A rerep: DNA re-replication induction in MCF 10a cells; MCF 10A DNA re-replication, Hoechst nuclear intensity, 48 h; Potency, µM (series often up to 46.1 µM), actives largely listed as activators; 350,000 compounds, 2.9% hits; AID 624296; further: nearly all actives have a fitted effect of over 50% in size
HT1080 IDH1KD tx: kills HT-1080 cells with IDH1 knockdown | 360,000 compounds, 2% hits | AID 686971 | Potency, µM (highest dose often 46.1 µM), hits mostly cytotoxic | HT-1080 IDH1 knockdown viability, ATP luminescence, 48 h
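Using the IDH1-knockdown HT-1080 line run in the same batch and compound series as the NT line, viability after 48 h at 37 °C was determined by CellTiter-Glo luminescence and expressed as % activity.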
KB-V1 MDR tox: KB-V1 MDR subline cytotoxicity; 400,000 compounds, 3.4% hits; AID 1347076; Potency, µM (series often up to 46.1 µM), actives largely listed as cytotoxic; KB-V1 MDR cells viability, CellTiter-Glo, 72 h; further: nearly all actives have a fitted effect of over 60% in size
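Cytotoxicity via CellTiter-Glo luminescence after 72 h compound exposure at 37 degrees C. Cells: drug-selected KB-V1 line, DMEM phenol-red free plus 10% FBS. Compounds tested at multiple concentrations; normalized data fitted to concentration-effect curves.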
KB-3-1 tox: KB-3-1 parental cell cytotoxicity. KB-3-1 viability, CellTiter-Glo ATP luminescence, 72 h. Potency, µM (doses to about 46.1 µM), most hits filed as cytotoxic. 400,000 compounds, 1.4% hits. AID 1347075; further: nearly all actives have a fitted effect of over 60% in size
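Here the drug-naive KB-3-1 line serves as comparator for MDR sub-line selectivity; cells received compound titrations, 72 h at 37 °C, then CellTiter-Glo readout.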
SW480 rereplic: induces DNA re-replication in SW480 colon adenocarcinoma cells | SW480 DNA re-replication, Hoechst DNA content imaging, 48 h | Potency, µM (series often up to 46.1 µM), hits mostly activators | 340,000 compounds, 1.8% hits; further: nearly all actives have a fitted effect of over 55% in size
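Readout is total intensity of Hoechst-stained nuclei, excited at 405 nm and collected at 500-530 nm. Compound treatment lasted 48 hr at 37 C in 5% CO2 before staining.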
Each line names hits and unclear results; the compound was inactive in the other large screens; ! = a repeat was not active. A selection: hits, their analogues and other compounds. The true share with any hit is near 8%. The call rests on the fitted dose curve; in most records, active means well fitted curve in the direction sought with a large enough effect; inconclusive means small, poorly fitted or top-dose-only effect, or another doubt; inactive means no such curve, though single readings can be large; an effect the other way counts as inactive or inconclusive.

O=C(Nc1ccc(F)c(F)c1)C1CCN(S(=O)(=O)c2cccc3nonc23)CC1	HT1080-NT tox inconclusive, KB-V1 MDR tox 11.6µM, KB-3-1 tox inconclusive
O=C(c1ccccc1)c1cc2cc(Cl)ccc2[nH]1	none
Cc1cccc(NC(=O)N2CCC(C(=O)c3ccc(F)cc3)CC2)c1	HT1080 IDH1KD tx inconclusive, SW480 rereplic 2.3µM
Cc1cn(CC(=O)NCCCc2ccccc2)c(=O)[nH]c1=O	none
Cc1cc(C)cc(C(=O)N(c2ccccn2)C(C)c2ccco2)c1 (stereo not drawn)	KB-V1 MDR tox 13µM
Cc1cnc2ccccc2c1C	none (no result: HT1080-NT tox, MCF10A rerep, HT1080 IDH1KD tx, SW480 rereplic)
Cc1cccc(-c2ccc(NC(=O)C3CCN(CC4CC4)CC3)cc2)c1	HT1080-NT tox 20.6µM, MCF10A rerep inconclusive, HT1080 IDH1KD tx inconclusive, SW480 rereplic inconclusive
COc1ccc(S(=O)(=O)N2C[C@@H](O)COC[C@@H]3O[C@H](CC(=O)NCCCN4CCOCC4)CC[C@H]32)cc1	none (no result: MCF10A rerep, SW480 rereplic)
Cc1ccc(O)c(-c2n[nH]c3c2C(c2ccccc2F)N(Cc2ccco2)C3=O)c1 (stereo not drawn)	KB-V1 MDR tox inconclusive (no result: HT1080-NT tox, MCF10A rerep, HT1080 IDH1KD tx, SW480 rereplic)
COc1cc(/C=C/c2cc[n+](C)cc2)ccc1OCC(=O)Nc1ccc(Cl)c(Cl)c1	HT1080-NT tox inconclusive, MCF10A rerep inconclusive, HT1080 IDH1KD tx 23µM, KB-3-1 tox inconclusive, SW480 rereplic inconclusive
CCOc1cc(/C=N/NC(N)=S)cc(Br)c1OCc1ccccc1C	MCF10A rerep inconclusive
Cc1nn(Cc2ccc(C(=O)NN)cc2)c(C)c1Cl	HT1080 IDH1KD tx inconclusive
COc1cc(C(=O)NCC(c2cccs2)N2CCOCC2)cc(Br)c1OCc1ccccc1 (stereo not drawn)	MCF10A rerep inconclusive, KB-V1 MDR tox inconclusive, KB-3-1 tox inconclusive
CN(C)S(=O)(=O)c1ccc(NC(=O)c2cc3ccccc3o2)cc1	MCF10A rerep inconclusive, KB-V1 MDR tox 21µM
CCCCCNC(=O)C(c1ccc(OC)cc1)n1c(=O)c(-c2ccco2)nc2ccccc21 (stereo not drawn)	HT1080-NT tox 26µM, HT1080 IDH1KD tx 15µM, KB-V1 MDR tox 18µM, KB-3-1 tox inconclusive (no result: MCF10A rerep, SW480 rereplic)
Cc1ccc(S(=O)(=O)N(CC(O)CN2CCOCC2)c2cccc([N+](=O)[O-])c2)cc1 (stereo not drawn)	none
COC(=O)C1=CN(c2ccc(OC)cc2)C=C(C(=O)OC)C1c1ccc(C)c([N+](=O)[O-])c1	KB-V1 MDR tox 3.3µM, KB-3-1 tox inconclusive
COC(=O)[C@@H]1C[C@]2(OC(=O)c3ccccc3)C=CC(=O)C[C@@H]2N1C(=O)OCc1ccccc1	HT1080-NT tox inconclusive, MCF10A rerep 16µM, HT1080 IDH1KD tx inconclusive, KB-3-1 tox inconclusive, SW480 rereplic 21µM
COc1ccc(-c2nnn(CC(=O)N(C3CCCCC3)C(C)C(=O)NC3CCCC3)n2)cc1OC (stereo not drawn)	KB-V1 MDR tox 2.59µM
CCc1nc2ccc(C(=O)NCc3ccco3)cc2nc1CC	none
COc1ccc(-c2cc(-c3ccco3)[nH]c(=O)c2C#N)cc1	none
CCOc1ccc(CN(C(=O)c2oc3ccccc3c2C)C2CCS(=O)(=O)C2)cc1 (stereo not drawn)	MCF10A rerep inconclusive, HT1080 IDH1KD tx inconclusive, KB-V1 MDR tox 9.2µM, SW480 rereplic inconclusive
O=C(Nc1ccc(F)cc1)Nc1cc(OCC(F)(F)F)cc(OCC(F)(F)F)c1	HT1080-NT tox 7.3µM, MCF10A rerep inconclusive, HT1080 IDH1KD tx 8.2µM, KB-V1 MDR tox inconclusive, KB-3-1 tox 6.5µM, SW480 rereplic inconclusive
CCC(CC)C(=O)N(C)c1c(C)nc2c(OCc3ccccc3C(=O)OC)cccn12	none (no result: MCF10A rerep, SW480 rereplic)
Cc1ccccc1-n1c(SCC(=O)NCC2CCCO2)nnc1-c1ccncc1 (stereo not drawn)	none
Cc1cccc(C(=O)Nc2sc3c(c2C(=O)O)CCCC3)c1	HT1080-NT tox inconclusive, MCF10A rerep inconclusive, KB-V1 MDR tox 7.31µM!, KB-3-1 tox 6.51µM!
O=c1[nH]c(CN2CCN(c3ccccc3)CC2)nc2scc(-c3ccccc3)c12	MCF10A rerep 5.2µM, KB-V1 MDR tox 9.2µM, KB-3-1 tox inconclusive, SW480 rereplic inconclusive
O=C(/C(N=Nc1cccc(C(F)(F)F)c1)=C(/O)c1cccs1)C(F)(F)F	HT1080-NT tox inconclusive, MCF10A rerep 20.6µM, HT1080 IDH1KD tx 20.6µM, KB-V1 MDR tox inconclusive, KB-3-1 tox inconclusive
Cn1c(SCc2ccon2)nc2ccccc2c1=O	MCF10A rerep 8.2µM, SW480 rereplic 14.6µM
Cc1ccc(N=Cc2c(C)[nH]n(-c3ccccc3)c2=O)nc1	SW480 rereplic inconclusive

Source: PubChem (National Center for Advancing Translational Sciences (NCATS))
